# From PubChem BioAssay
# Unmarked numbers belong to inactive results. The source made the active and inactive calls.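 Rule for the calls: active = inhibition above the hit cutoff set in the earlier primary screen (cut at about 27% in these data); inactive = the rest.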
# Biological target: Protein phosphatase methylesterase 1 (Homo sapiens) (UniProt Q9Y570)
# Experiment: PME-1 inhibitor activity retest, confirmation, biochemical, fluorescence polarization, FP-Rh probe, triplicate (AID 2171);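 note: 0% = enzyme with DMSO and 100% = wells lacking PME-1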
# Conditions: recombinant PME-1, FP-Rh probe fluorescence polarization; at 5.9 µM; active compounds read high
# Protein phosphatase methylesterase 1 (Homo sapiens), sequence (Q9Y570 whole entry, looked up): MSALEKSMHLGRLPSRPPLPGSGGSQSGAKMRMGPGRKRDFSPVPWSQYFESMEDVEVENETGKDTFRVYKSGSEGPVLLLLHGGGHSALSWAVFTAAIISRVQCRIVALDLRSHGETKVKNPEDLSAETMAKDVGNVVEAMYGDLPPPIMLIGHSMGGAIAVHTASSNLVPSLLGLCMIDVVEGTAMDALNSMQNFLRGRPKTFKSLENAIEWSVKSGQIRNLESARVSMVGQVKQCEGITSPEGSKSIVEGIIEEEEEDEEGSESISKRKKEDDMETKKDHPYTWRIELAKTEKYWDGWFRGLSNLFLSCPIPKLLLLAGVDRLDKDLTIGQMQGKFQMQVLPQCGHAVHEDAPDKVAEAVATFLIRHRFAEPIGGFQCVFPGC
row,SMILES,inhibition
1,Cc1cc(O)c(NC(=S)NC(=O)c2ccc(-c3ccc(Cl)cc3)o2)cc1C,42.2% (active)
2,Cc1noc(C)c1CSc1nc2ccccc2nc1NS(=O)(=O)c1ccc(Cl)cc1,36% (active)
3,Cc1ccc2nc(/C(C#N)=C/c3ccc(O)c(O)c3)[nH]c2c1,17.9%
4,O=C(O)/C(CC(=O)c1ccc(Cl)cc1)=N/Nc1ccc([N+](=O)[O-])cc1[N+](=O)[O-],42.7% (active)
5,CCC(=O)NC(c1ccccc1Cl)c1c(O)ccc2ccccc12 (stereo not given),53.2% (active)
6,O=C1c2ccccc2-c2onc3ccc(NCc4ccco4)c1c23,84.5% (active)
7,O=C(O)c1cccc(-n2c(/C=C/c3ccc([N+](=O)[O-])cc3)nc3ccccc3c2=O)c1,24.3%
8,CCc1ccc(CNc2ccc(O)cc2)cc1,7.5%
9,Cc1ccc2[nH]c(C)c(/C=N/Nc3nc4ccccc4s3)c2c1,41.1% (active)
10,O=c1[nH][nH]c2cc(=O)n(-c3cccc(C(F)(F)F)c3)nc12,28.5% (active)
11,O=C(O)CSc1cc(NS(=O)(=O)c2ccc(Cl)cc2)c2ccccc2c1O,14.2%
12,Cc1ccc(S(=O)(=O)N2CCOCC2)cc1NC(=O)COC(=O)c1ccccc1OCc1c(C)noc1C,16.8%
13,N#CCC(=O)c1ccccc1Oc1ccc(Cl)cc1,13.4%
14,C=CCn1c(NS(=O)(=O)c2ccccc2)c(S(=O)(=O)c2ccc(C)cc2)c2nc3ccccc3nc21,8.89%
15,O=[N+]([O-])c1ccc(N/N=C/c2ccccc2O)cc1,10.8%
16,CCn1c(CSc2n[nH]c(N)n2)nc2cc(C(=O)O)ccc21,33.5% (active)
17,CCc1ccc(-c2cc(C(=O)N/N=C/c3c[nH]c4ccccc34)[nH]n2)cc1,12%
18,Oc1ccc(-c2cnc(-c3ccc(O)cc3)nc2)cc1,16.1%
19,O=C(c1ccc2oc(CCCc3ccccc3)nc2c1)N1CCCC(CCCO)C1 (stereo not given),23.5%
20,CC1=Nc2ccccc2/C1=C\c1sc(Nc2ccc(C)cc2)nc1O,42.2% (active)

row,SMILES,inhibition
1,CCCCOC(=O)c1ccc(NC(=O)Nc2ccc(OC)c(OC)c2)cc1,14.7%
2,S=C(NCc1ccccc1)NCc1cccc(CNC(=S)NCc2ccccc2)c1,3.07%
3,Cn1c(=O)c(C#N)c(-c2ccc(F)cc2)c2cc(C(=O)c3cc(Cl)cc(Cl)c3O)cnc21,59.1% (active)
4,CCCOc1ccc([C@@H]2C3CN(C(=O)OCC)CC=C3C(C#N)=C(N)C2(C#N)C#N)cc1OC (stereo not given in full),53.6% (active)
5,Cc1ccc(S(=O)(=O)N2CCN(C(=O)Cn3c(=O)cnc4ccccc43)CC2)cc1,25.8%
6,COc1ccccc1-c1sc2ccccc2c1-c1ccc(C(C)=O)cc1,-9.37%
7,CN(C)c1ccc(NC(=O)Nc2cccc(Cl)c2)cc1,19.8%
8,COc1ccc(Nc2cnn(-c3nc4ccccc4s3)c(=O)c2Cl)cc1,37.3% (active)
9,O=C(O)CSc1cc(NS(=O)(=O)c2ccc(Br)cc2)c2ccccc2c1O,3.78%
10,Cc1ccc(S(=O)(=O)/N=C2/C=C(Sc3ncn[nH]3)C(=O)c3ccccc32)c(C)c1,49.6% (active)
11,Cc1[nH]c2ccccc2c1/C=N/NC(=O)c1cc(-c2ccncc2)nc2ccccc12,23%
12,CCn1c(CSc2nnc3ccccn23)nc2cc(C(=O)O)ccc21,59% (active)
13,Cc1oc(-c2ccc3ccccc3c2)nc1CN(C)C(C)c1ccncn1 (stereo not given),4.93%
14,CC1CCCCN1S(=O)(=O)c1ccc(C(=O)Nc2ccccc2-c2nc3ccccc3[nH]2)cc1 (stereo not given),8.87%
15,O=C(O)c1ccccc1-c1ccccc1C(=O)Nc1ccc(-c2nc3cc(Cl)ccc3o2)cc1,22.2%
16,CCOc1cc(/C=C/c2ccc3cccc([N+](=O)[O-])c3n2)cc(Cl)c1O,-9.78%
17,N#CC1=C(N)C(C#N)(C#N)C(c2cccnc2)C2CN(C(=O)OCc3ccccc3)CC=C12 (stereo not given),35.5% (active)
18,COc1cc(/C=N/NC(=O)c2cc3ccccc3[nH]2)ccc1O,16.1%
19,CC1=CC(C)(C)N2C(=O)C(=Nc3ccc(O)cc3)c3cccc1c32,4.13%
20,O=C1NC(=S)/C(=C\c2ccc(-c3ccccc3Cl)o2)S1,33.2% (active)
